The source made the active and inactive calls.

Consider five compounds from PubChem BioAssay.

In assay [1] the test system is Wnt5a (protein binding on small-molecule microarray). In words: small molecules binding Wnt5a protein – biophysical, small-molecule microarray, 635/667 nm fluorescence, primary screen (AID 1142).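 Note: fluorescence read at 667 nm with signal to noise per printed feature.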 The conditions noted are these: 635 nm fluorescence, higher = more signal.
A short description of assay [2]: ATP-based viability of Huh7 replicon cells – cell-based, CellTiter-Glo luminescence, basal, 48 h, cytotoxicity control for HCV replication inhibitor project, primary screen (AID 1143).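 Note: Huh7 hepatoma cells carrying a hepatitis C replication reporter with no stimulus; test concentration not given here.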 The conditions noted are these: higher = more signal, called active from +8 up or from −8 down. On the technique in general: In antiviral work, replicon cells carry a viral genome segment that copies itself.

Assay [3] is described as follows: basal CRE-LacZ reporter activity in PC12 – cell-based, unstimulated, primary screen (AID 1145). As to conditions: no forskolin, luminescence, 4.5 h, higher = more signal, called active from +8 up or from −8 down.
Assay [4] in a line: forskolin-driven CRE-LacZ activity in PC12 – cell-based, CRE-LacZ reporter, forskolin-stimulated, primary screen (AID 1146).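 Note: PC12 cells with 6xCRE LacZ reporter stimulated by forskolin 10 µM; beta-galactosidase reporter signal reflecting CREB driven transcription.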 The conditions noted are these: luminescence, 4.5 h, higher = more signal, called active from +8 up or from −8 down.
The target in assay [5] is Streptavidin (Streptomyces avidinii) (UniProt P22629). In words: compounds binding control protein streptavidin – biophysical, small-molecule microarray, 635/667 nm fluorescence, artefact control for SMM compound annotation, primary screen (AID 1147).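 Note: signal reflects streptavidin binding to arrayed compounds as a control protein.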 The conditions noted are these: higher = more signal.
Streptavidin (Streptomyces avidinii), sequence (P22629 whole entry, looked up): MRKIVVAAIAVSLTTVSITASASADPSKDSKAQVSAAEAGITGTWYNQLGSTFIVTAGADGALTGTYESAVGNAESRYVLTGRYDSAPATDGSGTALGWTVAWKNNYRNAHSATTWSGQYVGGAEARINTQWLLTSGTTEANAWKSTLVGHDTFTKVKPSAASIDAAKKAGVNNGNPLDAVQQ
The nature of assay [6]: probe aInhba binding on compound microarray – biochemical, small-molecule microarray, 635/667 nm fluorescence, primary screen (AID 1148).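 Note: score merges 667nm spot fluorescence with signal-to-noise for antibody binding to printed compounds.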 The conditions noted are these: higher = more signal.
The target in assay [7] is Torsin-1A (Homo sapiens) (UniProt O14656). Kind of assay: TOR1A wild-type binding on microarray – cell lysate, small-molecule microarray, lysate, 635/667 nm, primary screen (AID 1149). As to conditions: COS7 hTOR1A-WT lysate, 635 nm fluorescence, higher = more signal.
Torsin-1A (Homo sapiens), sequence (O14656 whole entry, looked up): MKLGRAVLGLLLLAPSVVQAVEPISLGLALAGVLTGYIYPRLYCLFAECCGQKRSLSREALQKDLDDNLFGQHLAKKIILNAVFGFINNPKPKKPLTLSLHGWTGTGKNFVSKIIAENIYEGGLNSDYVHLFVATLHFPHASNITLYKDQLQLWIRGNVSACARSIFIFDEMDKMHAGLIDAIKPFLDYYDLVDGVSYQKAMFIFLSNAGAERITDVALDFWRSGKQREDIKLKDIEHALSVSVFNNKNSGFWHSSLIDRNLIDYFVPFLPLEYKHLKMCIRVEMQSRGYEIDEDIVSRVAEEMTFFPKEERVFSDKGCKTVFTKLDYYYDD
The target is the same in assay [8]. Kind of assay: torsin A mutant lysate binding on microarrays – cell lysate, small-molecule microarray, COS7 lysate, 635/667 nm fluorescence, primary screen (AID 1150).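 Note: score pools 667 nm emission and signal to noise measuring lysate protein binding.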 As to conditions: COS7 hTOR1A mutant lysate, 635 nm fluorescence, higher = more signal.
The test system of assay [9] is Sonic hedgehog protein (Shh). In words: Sonic hedgehog microarray binding compounds – biochemical, small-molecule microarray, 635/667 nm fluorescence, primary screen (AID 1151).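 Note: Shh protein binding to compounds spotted on small-molecule microarray slides; score combines spot fluorescence intensity with signal-to-noise across triplicate slides.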 As to conditions: 635 nm fluorescence, higher = more signal.
Assay [10] can be described thus: optical density shifts of acrAB sulA E. coli – strain DRC41, OD650, 48 h, E. coli filamentation inducer project, primary screen (AID 1152).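 Note: E. coli MC1000 strain DRC41 lacking acrAB efflux pump and sulA.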 The conditions noted are these: higher = more signal, called active from +8 up or from −8 down.
The nature of assay [11]: probe aLefty1 binding on compound microarray – biochemical, small-molecule microarray, 635/667 nm fluorescence, primary screen (AID 1153).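 Note: score merges spot fluorescence with signal-to-noise ratio from the scanned slide images.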 The conditions noted are these: higher = more signal.
The nature of assay [12]: plasmodial surface anion channel blockers, osmotic lysis – cell-based, P. falciparum Indochina, OD700, 1 h, primary screen (AID 1154). The conditions noted are these: P. falciparum Indochina infected RBC osmotic lysis, higher = more signal, called active from +8 up or from −8 down.
Assay [13] in a line: plasmodial surface anion channel blockers, osmotic lysis – cell-based, P. falciparum Indochina, OD700, 2 h, primary screen (AID 1155).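 Note: lysis reports solute entry through the parasite surface anion channel PSAC.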 The conditions noted are these: P. falciparum Indochina infected erythrocytes, higher = more signal, called active from +8 up or from −8 down.
Assay [14] can be described thus: changes in parasitized red cell lysis, either direction – P. falciparum Indochina, OD700, 3 h, PSAC antagonist project, primary screen (AID 1156). As to conditions: P. falciparum-infected erythrocytes, osmotic lysis, higher = more signal, called active from +8 up or from −8 down.
Assay [15] in a line: plasmodial surface anion channel blockers, osmotic lysis – cell-based, P. falciparum Indochina, OD700, 18 h, primary screen (AID 1157). The conditions noted are these: P. falciparum Indochina infected erythrocytes, osmotic lysis OD700, 18 h; higher = more signal, called active from +8 up or from −8 down.
Assay [16] can be described thus: S6 kinase pathway phospho-S6 level changes – cell-based, A549, cytoblot, luminescence, serum-stimulated, primary screen (AID 1158).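 Note: serum-stimulated A549 lung adenocarcinoma cells; signal is phosphorylated S6 detected by cytoblot immunostaining with HRP secondary.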 As to conditions: 5 h, higher = more signal.
In assay [17] the target is NADPH oxidase 2 (Homo sapiens) (UniProt P04839). In words: compounds shifting NOX2 Amplex Red fluorescence – cell-based, HEK293-NOX2, PMA-stimulated, NOX inhibitor project, primary screen (AID 1159). Note: test concentration not given here. The conditions noted are these: 45 min, higher = more signal, called active from +8 up or from −8 down.
NADPH oxidase 2 (Homo sapiens), sequence (P04839 whole entry, looked up): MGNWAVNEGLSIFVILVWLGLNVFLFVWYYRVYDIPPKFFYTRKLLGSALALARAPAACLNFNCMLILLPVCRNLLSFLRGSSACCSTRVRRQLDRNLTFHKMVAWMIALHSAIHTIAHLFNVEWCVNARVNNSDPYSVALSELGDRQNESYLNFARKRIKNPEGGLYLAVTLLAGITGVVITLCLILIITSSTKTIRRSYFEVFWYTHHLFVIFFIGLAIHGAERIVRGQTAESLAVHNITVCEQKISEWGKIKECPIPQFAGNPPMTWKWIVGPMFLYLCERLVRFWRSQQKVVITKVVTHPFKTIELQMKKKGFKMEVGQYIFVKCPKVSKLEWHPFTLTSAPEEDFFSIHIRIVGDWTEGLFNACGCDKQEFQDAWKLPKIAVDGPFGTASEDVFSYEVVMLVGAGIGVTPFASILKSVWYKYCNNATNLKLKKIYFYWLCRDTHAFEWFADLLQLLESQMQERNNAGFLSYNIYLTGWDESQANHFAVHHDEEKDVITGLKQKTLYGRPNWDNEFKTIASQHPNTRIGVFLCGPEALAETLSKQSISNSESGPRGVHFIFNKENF
Assay [18] concerns the target NADPH oxidase 4 (Homo sapiens) (UniProt Q9NPH5). In words: compounds shifting NOX4 Amplex Red fluorescence – cell-based, HEK293-NOX4, tetracycline-induced, NOX inhibitor project, primary screen (AID 1160). The conditions noted are these: HEK293-NOX4, Amplex Red H2O2 fluorescence, 45 min; higher = more signal, called active from +8 up or from −8 down.
Assay [19] concerns the target NADPH oxidase 5 (Homo sapiens) (UniProt Q96PH1). In words: compounds shifting NOX5 Amplex Red fluorescence – cell-based, HEK293-NOX5, NOX inhibitor project, primary screen (AID 1161). As to conditions: HEK293-NOX5, ionomycin, 45 min, higher = more signal.
Assay [20] in a line: compound effects on lung adenocarcinoma cell viability – A549, calcein-AM fluorescence, 48 h, basal, profiling panel (AID 1162). Note: test concentration not given here. As to conditions: higher = more signal.

NADPH oxidase 5 (Homo sapiens), sequence (Q96PH1 whole entry, looked up): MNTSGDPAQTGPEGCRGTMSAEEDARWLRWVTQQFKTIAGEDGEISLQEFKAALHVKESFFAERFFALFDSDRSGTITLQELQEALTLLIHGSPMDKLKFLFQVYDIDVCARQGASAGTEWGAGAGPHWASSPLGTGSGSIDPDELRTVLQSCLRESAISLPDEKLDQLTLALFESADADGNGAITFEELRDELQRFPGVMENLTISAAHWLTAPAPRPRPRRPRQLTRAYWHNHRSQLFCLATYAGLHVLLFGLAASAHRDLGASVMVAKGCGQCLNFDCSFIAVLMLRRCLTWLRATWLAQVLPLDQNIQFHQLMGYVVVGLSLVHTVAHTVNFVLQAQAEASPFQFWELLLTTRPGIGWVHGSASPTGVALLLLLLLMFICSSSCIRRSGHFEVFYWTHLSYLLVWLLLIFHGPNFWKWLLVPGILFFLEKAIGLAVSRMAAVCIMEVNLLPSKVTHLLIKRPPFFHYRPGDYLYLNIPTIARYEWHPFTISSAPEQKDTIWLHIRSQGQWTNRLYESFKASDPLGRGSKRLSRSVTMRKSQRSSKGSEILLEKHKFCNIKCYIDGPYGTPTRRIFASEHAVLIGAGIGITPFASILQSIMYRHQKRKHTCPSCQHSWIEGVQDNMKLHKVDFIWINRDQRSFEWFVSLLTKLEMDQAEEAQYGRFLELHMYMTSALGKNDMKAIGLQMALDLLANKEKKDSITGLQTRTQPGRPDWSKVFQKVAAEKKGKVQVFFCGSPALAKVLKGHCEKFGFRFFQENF
NADPH oxidase 4 (Homo sapiens), sequence (Q9NPH5 whole entry, looked up): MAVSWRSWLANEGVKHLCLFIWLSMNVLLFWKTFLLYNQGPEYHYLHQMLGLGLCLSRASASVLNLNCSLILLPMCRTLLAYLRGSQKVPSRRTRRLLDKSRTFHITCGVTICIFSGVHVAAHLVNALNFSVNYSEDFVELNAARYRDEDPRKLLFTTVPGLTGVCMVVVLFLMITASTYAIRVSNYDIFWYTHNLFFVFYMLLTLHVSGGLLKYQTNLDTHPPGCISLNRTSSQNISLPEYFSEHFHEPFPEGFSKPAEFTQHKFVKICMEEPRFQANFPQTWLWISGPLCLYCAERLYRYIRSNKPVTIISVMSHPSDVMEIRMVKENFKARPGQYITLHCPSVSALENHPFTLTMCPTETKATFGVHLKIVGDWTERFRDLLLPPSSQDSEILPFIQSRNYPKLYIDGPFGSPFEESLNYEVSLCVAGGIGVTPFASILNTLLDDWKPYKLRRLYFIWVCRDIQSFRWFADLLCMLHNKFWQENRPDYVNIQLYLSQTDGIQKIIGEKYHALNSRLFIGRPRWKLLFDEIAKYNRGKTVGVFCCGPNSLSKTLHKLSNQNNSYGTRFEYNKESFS

Consider `C=CCOC(=O)[C@H]1[C@@H]2C(=O)O[C@@H](c3ccccc3)[C@@H](c3ccccc3)N2[C@@H](c2ccc(OCCOC(=O)[C@H]3C[C@H]4C(=O)N5CCC[C@H]5C(=O)N4[C@H]3c3cccc(OCCO)c3)cc2)[C@]12C(=O)Nc1ccccc12`, for which the composite z-score in assay [1] was 0.135; in assay [5] it was -0.0186; in [6], -0.0849; with Torsin-1A (Homo sapiens) [7], 0.292; with Torsin-1A (Homo sapiens) [8] it was 1.54; in [9] it was 1.18. Also, the composite z-score in assay [11] was -0.106. Further, the z-score in [2] is -2.03 (inactive); in [3], 1.22 (inactive); in assay [4], -0.378 (inactive); in assay [10], 1.18 (inactive); in assay [12] it was 5.04 (inactive); in assay [13], 1.7 (inactive). In addition, the z-score in assay [14] was -0.158 (inactive); in [15], 0.741 (inactive); in assay [16] it was -0.0338; in [17], 2.26 (inactive); in [18], 1.57 (inactive); in assay [19], 1.43. In addition, the z-score in assay [20] was 0.552.

Take `Cc1ccc(S[C@]2(C(=O)NCC(C)C)CC(=O)N(C(C)C)[C@@H]2c2ccc(CO)cc2)cc1`: the composite z-score is 0.114 in assay [1]; -1.13 in assay [5]; 0.0464 in [6]; 0.234 in the assay with Torsin-1A (Homo sapiens) [7]; 0.0167 with Torsin-1A (Homo sapiens) [8]; -0.305 in [9]. In addition, in assay [11], the composite z-score was -0.191. The z-score in assay [2] is -4.95 (inactive); in assay [3], 0.182 (inactive); in [4] it was -0.838 (inactive); in [10], 2.67 (inactive); in assay [12], 1.73 (inactive); in [13], -0.147 (inactive). Moreover, the z-score in assay [14] is -0.651 (inactive); in [15] it was -1.54 (inactive); in assay [16], 3.27; in [17], 0.827 (inactive); in assay [18], -0.881 (inactive); in assay [19] it was 0.137. For the same compound, the z-score in assay [20] is -0.0169.

With `CCCCC(=C=CC[C@H](O)c1cccc(OCCO)c1)CCO`, the composite z-score is -0.0668 in [1]; -0.209 in assay [5]; 0.0355 in [6]; 1.13 with Torsin-1A (Homo sapiens) [7]; 0.983 in the assay with Torsin-1A (Homo sapiens) [8]; 0.242 in [9]. Further, in [11], the composite z-score is 0.37. In addition, the z-score in assay [2] is -0.081 (inactive); in [3], 4.86 (inactive); in assay [4], -0.679 (inactive); in assay [10] it was 0.892 (inactive); in [12] it was 11.4 (active); in [13], 1.91 (inactive). Also, the z-score is 1.2 (inactive) in assay [14]; 0.774 (inactive) in assay [15]; -0.679 in assay [16]; 1.06 (inactive) in [17]; 0.362 (inactive) in [18]; -1.64 in assay [19]. Besides, in assay [20], the z-score is 1.13.

Regarding `CC(C)C[C@@H]1NC(=O)[C@@]23C(=O)N[C@@H](Cc4ccccc4)C2[C@H](C)[C@@]2(C)O[C@H]2C3/C=C/C/C=C\CNC(=O)[C@H](Cc2ccccc2)NC1=O` (stereo not given in full), the composite z-score is -0.108 in [1]; -0.198 in [5]; -0.082 in assay [6]; 0.305 with Torsin-1A (Homo sapiens) [7]; 0.384 with Torsin-1A (Homo sapiens) [8]; 0.46 in assay [9]. For the same compound, the composite z-score in assay [11] is -0.147. Also, the z-score is -4.13 (inactive) in [2]; 4.56 (inactive) in [3]; -2.06 (inactive) in assay [4]; 1.76 (inactive) in assay [10]; 1.53 (inactive) in assay [12]; -0.0735 (inactive) in [13]. Further, the z-score in [14] was 0.966 (inactive); in assay [15], 0.256 (inactive); in assay [16], 0.497; in assay [17] it was -0.188 (inactive); in assay [18], 0.692 (inactive); in assay [19] it was -3.15. Moreover, the z-score in assay [20] was 0.823.

`CO[C@H]1O[C@H](CO)[C@@H](OC(=O)Nc2ccccc2)[C@H](OC(=O)Nc2ccccc2-c2ccccc2)[C@@H]1OC(=O)Nc1ccccc1-c1ccccc1`: the composite z-score in assay [1] was 0.36; in [5] it was 1.44; in [6] it was 0.329; in the assay with Torsin-1A (Homo sapiens) [7] it was 1.17; in the assay with Torsin-1A (Homo sapiens) [8], 0.806; in assay [9] it was 2.03. In [11], this compound showed a composite z-score of 1.29. The z-score in assay [2] was -5.22 (inactive); in assay [3], 0.204 (inactive); in [4] it was -0.446 (inactive); in assay [10], 1.33 (inactive); in assay [12], 2.57 (inactive); in assay [13], 0.116 (inactive). The z-score in assay [14] is -0.358 (inactive); in [15] it was -2.03 (inactive); in [16] it was 1.01; in assay [17], 2.2 (inactive); in assay [18], 0.697 (inactive); in assay [19], 0.306. Moreover, the z-score in assay [20] was -1.01.
